From PubChem BioAssay (NCI) come the findings set out here.

The nature of assay [1]: NCI Yeast Anticancer Drug Screen. Data for the rad50 strain (AID 155).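 Further: 0% = growth of vehicle-only cultures of the same strain.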 The following applies: S. cerevisiae rad50 strain growth inhibition, stronger effect = higher value. In a few lines: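 Inhibition values express reduced yeast growth in compound-treated cultures relative to vehicle-treated controls.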
Assay [2] in a line: NCI Yeast Anticancer Drug Screen. Data for the mec2-1 strain (AID 157). To be noted: S. cerevisiae mec2-1 strain, stronger effect = higher value. In a few lines: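 Test agents were screened against the mec2-1 yeast strain, with defined DNA repair or cell cycle alteration. Growth was scored as inhibition against vehicle-only controls.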
Assay [3] is described as follows: NCI Yeast Anticancer Drug Screen. Data for the cln2 rad14 strain (AID 165).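 Further: 0% = growth equal to vehicle treated cultures.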 To be noted: S. cerevisiae cln2 rad14 strain, stronger effect = higher value. In a few lines:
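Growth of compound-exposed yeast (cln2 rad14 genotype) measured and expressed as inhibition relative to vehicle.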

A short description of assay [4]: NCI Yeast Anticancer Drug Screen. Data for the bub3 strain (AID 167). To be noted: S. cerevisiae bub3 mutant strain, stronger effect = higher value. In a few lines: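 Steps: expose the mutant yeast strain to compound; grow alongside vehicle-treated cultures; measure growth; express inhibition against the vehicle cultures.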
Assay [5] can be described thus: NCI Yeast Anticancer Drug Screen. Data for the mlh1 rad18 strain (AID 175). To be noted: S. cerevisiae mlh1 rad18 strain growth inhibition, stronger effect = higher value. In a few lines: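 In this whole-cell yeast screen, a strain with altered DNA damage repair is challenged with compound, and its growth is measured against matched vehicle-treated controls.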
Assay [6] in a line: NCI Yeast Anticancer Drug Screen. Data for the sgs1 mgt1 strain (AID 161).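 Further: 0% = growth of cultures given vehicle only.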 To be noted: S. cerevisiae sgs1 mgt1 strain, stronger effect = higher value. In a few lines: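 Mutant yeast exposed to compound; growth scored against vehicle-only wells.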
[7] abbreviates: at 5.0 µM (retest, dose inferred, filed as 0.5).
The mark [8] stands for this setting: at 50.0 µM (retest, dose inferred, filed as 5.0).

“And” between values parts separate entries of the source, which are not always exact repeats. Equal values may be shown once. The panel holds about 79,000 compounds, 15% with a hit somewhere; the sample as a whole holds those more often. Unmarked numbers belong to inactive results. The source made the active and inactive calls. No stated cut-off is given here; in the data, active means growth inhibition above about 70%; inactive means the rest.

Take `CCOC(=O)c1ccc(NC(=O)O/N=C(/Cl)CC)cc1`: the growth inhibition in assay [1] (setting [7]) was 4%; in assay [1] (setting [8]), 83% (active); in assay [1] (at 50.0 µM), 67%; in assay [2] (setting [7]), -7%; in assay [2] (setting [8]) it was 71% (active); in assay [2] (at 50.0 µM), 78.5% (active). For the same molecule, the growth inhibition in assay [3] (setting [7]) is 35%; in assay [3] (setting [8]), 51%; in assay [3] (at 50.0 µM), 64.8%; in assay [4] (setting [7]) it was -40%; in assay [4] (setting [8]) it was 51%; in assay [4] (at 50.0 µM), 63.8%. Also, the growth inhibition in assay [5] (setting [7]) was 8%; in assay [5] (setting [8]) it was 86% (active); in assay [5] (at 50.0 µM) it was 69.7%.

Take `OCCSC(=S)Nc1ccc(Cl)c(Cl)c1`: the growth inhibition is 47% in assay [1] (setting [7]); 99% (active) in assay [1] (setting [8]); 99.6% (active) in assay [1] (at 50.0 µM); 78% (active) in assay [6] (setting [7]); 100% (active) in assay [6] (setting [8]); 99.8% (active) in assay [6] (at 50.0 µM). In addition, the growth inhibition in assay [3] (setting [7]) was 0%; in assay [3] (setting [8]), 99% (active); in assay [3] (at 50.0 µM) it was 99.5% (active); in assay [4] (setting [7]) it was 44%; in assay [4] (setting [8]) it was 99% (active); in assay [4] (at 50.0 µM), 99.8% (active). The growth inhibition in assay [5] (setting [7]) is 85% (active); in assay [5] (setting [8]) it was 99% (active); in assay [5] (at 50.0 µM), 99.5% (active).

Regarding `CSc1nc2nn(Cc3ccccc3)cc2c(=O)[nH]1`, the growth inhibition in assay [1] (setting [7]) is -6%; in assay [1] (setting [8]) it was 22%; in assay [1] (at 50.0 µM) it was -7.95%; in assay [6] (setting [7]), 9%; in assay [6] (setting [8]), 21%; in assay [6] (at 50.0 µM) it was 2.4%. Besides, the growth inhibition in assay [3] (setting [7]) was 17%; in assay [3] (setting [8]), 50%; in assay [3] (at 50.0 µM), -22.8%; in assay [4] (setting [7]), 27%; in assay [4] (setting [8]), 47%; in assay [4] (at 50.0 µM), -9.9%. For the same molecule, the growth inhibition in assay [5] (setting [7]) was 20%; in assay [5] (setting [8]) it was 39%; in assay [5] (at 50.0 µM), 11.8%.

Take `CC(=O)Nc1ccc(S(=O)(=O)N/N=C/c2cc(I)cc([N+](=O)[O-])c2O)cc1`: the growth inhibition is 9% in assay [1] (setting [7]); 71% (active) in assay [1] (setting [8]); 89% (active) in assay [1] (at 50.0 µM); 10% in assay [2] (setting [7]); 81% (active) in assay [2] (setting [8]); 81.5% (active) in assay [2] (at 50.0 µM). Besides, the growth inhibition in assay [3] (setting [7]) was 1%; in assay [3] (setting [8]), 35%; in assay [3] (at 50.0 µM) it was 83.1% (active); in assay [4] (setting [7]) it was 1%; in assay [4] (setting [8]), 47%; in assay [4] (at 50.0 µM), 70.5% (active). Also, the growth inhibition in assay [5] (setting [7]) is 12%; in assay [5] (setting [8]), 72% (active); in assay [5] (at 50.0 µM), 94.3% (active).

Take `CSC(=S)n1nc(-c2cccs2)c(N=Nc2ccccc2)c1C(F)(F)F`: the growth inhibition in assay [2] (setting [7]) was -1%; in assay [2] (setting [8]), 98% (active); in assay [2] (at 50.0 µM) it was 96.8% (active); in assay [6] (setting [7]), 8%; in assay [6] (setting [8]) it was 97% (active); in assay [6] (at 50.0 µM), 93% (active). Further, the growth inhibition in assay [3] (setting [7]) is 6%; in assay [3] (setting [8]) it was 97% (active); in assay [3] (at 50.0 µM), 65.3%; in assay [4] (setting [7]) it was 2%; in assay [4] (setting [8]), 97% (active); in assay [4] (at 50.0 µM), 78% (active). Also, the growth inhibition in assay [5] (setting [7]) is 1%; in assay [5] (setting [8]), 95% (active); in assay [5] (at 50.0 µM), 94.4% (active).

Consider `CC(=O)OCC(OC(C)=O)C(OC(C)=O)C(OC(C)=O)C(COC(C)=O)OC(C)=O` (stereo unspecified), for which the growth inhibition in assay [1] (at 50.0 µM) is -27.2% and -22.9% and -9.4%; in assay [2] (at 50.0 µM), 9.3% and -7.9% and -11.8%; in assay [6] (at 50.0 µM), 3.45% and 10.6% and -10.8%; in assay [3] (at 50.0 µM) it was -30.3% and -21.9% and -0.1%; in assay [4] (at 50.0 µM), 0.95% and -9.35% and 14.6%; in assay [5] (at 50.0 µM), -24.4% and 7.9% and 2.5%.

Consider `Cc1cc(S(=O)(=O)Nc2nc(N)nc(N(C)C)n2)c(SC(C(=O)O)c2ccccc2)cc1Cl` (stereo unspecified), for which the growth inhibition in assay [2] (setting [7]) was -3%; in assay [2] (setting [8]) it was -15%; in assay [2] (at 50.0 µM), 14.1%; in assay [6] (setting [7]) it was -11%; in assay [6] (setting [8]), -8%; in assay [6] (at 50.0 µM), -0.25%. Also, the growth inhibition is -15% in assay [3] (setting [7]); 4% in assay [3] (setting [8]); 93.2% (active) in assay [3] (at 50.0 µM); 14% in assay [4] (setting [7]); -17% in assay [4] (setting [8]); 16.1% in assay [4] (at 50.0 µM). The growth inhibition was -9% in assay [5] (setting [7]), -3% in assay [5] (setting [8]) and 5.3% in assay [5] (at 50.0 µM).

As for `O=C(Nc1c(Cl)cccc1Cl)Oc1c(Br)cc(Br)cc1Br`, the growth inhibition was 66% in assay [2] (setting [7]); 94% (active) in assay [2] (setting [8]); 93% (active) in assay [2] (at 50.0 µM); 27% in assay [6] (setting [7]); 98% (active) in assay [6] (setting [8]); 93.2% (active) in assay [6] (at 50.0 µM). Moreover, the growth inhibition in assay [3] (setting [7]) is 25%; in assay [3] (setting [8]) it was 100% (active); in assay [3] (at 50.0 µM), 92.2% (active); in assay [4] (setting [7]), 58%; in assay [4] (setting [8]), 93% (active); in assay [4] (at 50.0 µM), 91% (active). Besides, the growth inhibition is 64% in assay [5] (setting [7]), 98% (active) in assay [5] (setting [8]) and 90.1% (active) in assay [5] (at 50.0 µM).

With `O=c1oc2ccccc2c(O)c1/C=N\c1nc(-c2ccccc2)cs1`, the growth inhibition in assay [1] (setting [7]) was 41%; in assay [1] (setting [8]) it was 99% (active); in assay [1] (at 50.0 µM) it was 8.95%; in assay [6] (setting [7]) it was 53%; in assay [6] (setting [8]), 100% (active); in assay [6] (at 50.0 µM), 31.9%. Moreover, the growth inhibition in assay [3] (setting [7]) was 36%; in assay [3] (setting [8]), 97% (active); in assay [3] (at 50.0 µM), 36.6%; in assay [4] (setting [7]) it was 81% (active); in assay [4] (setting [8]) it was 100% (active); in assay [4] (at 50.0 µM), 17.1%. Also, the growth inhibition was 34% in assay [5] (setting [7]), 99% (active) in assay [5] (setting [8]) and 91.8% (active) in assay [5] (at 50.0 µM).

Regarding `COC(=O)C1=C(/C=C/C(C)=O)NC(C)=C(C(=O)OC(C)C)C1c1ccccc1Cl` (stereo unspecified), the growth inhibition in assay [2] (setting [7]) is 34%; in assay [2] (setting [8]) it was 97% (active); in assay [2] (at 50.0 µM), 62.5%; in assay [6] (setting [7]), 37%; in assay [6] (setting [8]), 96% (active); in assay [6] (at 50.0 µM), 24.5%. Further, the growth inhibition in assay [3] (setting [7]) was 65%; in assay [3] (setting [8]), 95% (active); in assay [3] (at 50.0 µM), 33.5%; in assay [4] (setting [7]), 40%; in assay [4] (setting [8]), 97% (active); in assay [4] (at 50.0 µM) it was 41.2%. Besides, the results for the growth inhibition in assay [5] (setting [7]), in assay [5] (setting [8]) and in assay [5] (at 50.0 µM) were 34%, 95% (active) and 51.4%, respectively.

As to `Cc1cc(N=NC(N)=S)c2ccccc2c1O`, the growth inhibition in assay [2] (setting [7]) was -3%; in assay [2] (setting [8]), 1%; in assay [2] (at 50.0 µM), 24.9%; in assay [6] (setting [7]), -5%; in assay [6] (setting [8]) it was 16%; in assay [6] (at 50.0 µM), 6.7%. In addition, the growth inhibition in assay [3] (setting [7]) was -2%; in assay [3] (setting [8]), -23%; in assay [3] (at 50.0 µM), -22.1%; in assay [4] (setting [7]), 2%; in assay [4] (setting [8]) it was 15%; in assay [4] (at 50.0 µM), 37.2%. In addition, the growth inhibition in assay [5] (setting [7]) was -40%; in assay [5] (setting [8]), -1%; in assay [5] (at 50.0 µM), 53.8%.

On to `COc1ccccc1NC(=O)C1=C(C)NC(C)=C(C(=O)Nc2ccccc2OC)C1c1ccc(C2C(C(=O)Nc3ccccc3OC)=C(C)NC(C)=C2C(=O)Nc2ccccc2OC)cc1`, for which the growth inhibition in assay [1] (setting [7]) was 50%; in assay [1] (setting [8]), 86% (active); in assay [1] (at 50.0 µM) it was 75.8% (active); in assay [2] (setting [7]), 31%; in assay [2] (setting [8]), 94% (active); in assay [2] (at 50.0 µM), 81.2% (active). The growth inhibition was 38% in assay [3] (setting [7]); 77% (active) in assay [3] (setting [8]); 44.2% in assay [3] (at 50.0 µM); 40% in assay [4] (setting [7]); 95% (active) in assay [4] (setting [8]); 85.2% (active) in assay [4] (at 50.0 µM). Also, the growth inhibition in assay [5] (setting [7]) was 41%; in assay [5] (setting [8]), 95% (active); in assay [5] (at 50.0 µM), 47.9%.
